Assay outcomes: PubChem, National Center for Advancing Translational Sciences (NCATS)
A selection: hits, their analogues and other compounds. The true share with any hit is near 6.5%.
HT1080NT lethal – kills 2HG-producing HT-1080-NT fibrosarcoma cells. 360,000 tested, 1.6% active. Potency, µM (titrated, usually from 46.1 µM), for inactives: top-dose activity, negative = less viability, most hits filed as cytotoxic. HT-1080-NT fibrosarcoma viability, CellTiter-Glo ATP luminescence, 48 h;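 further: NT is the 2HG producing partner of a matched IDH1 knockdown line; potency means the concentration at half of the fitted maximal effect; 0% = DMSO-treated cells and -100% = media-only wells without cells; nearly all actives have a fitted effect of over 55% in size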
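Luminescent CellTiter-Glo readout after 48 hours of compound exposure at 37 degrees C defined viability of HT-1080-NT cells. Activity was normalized to DMSO wells and cell-free media wells; concentration-response curves were fitted and assigned curve classes.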
HepG2 tox – kills HepG2 cells in TGF-b inhibitor counter-screen. HepG2 CAGA-GFP viability, ATP luminescence, 18 h. 410,000 tested, 0.76% active. AID 588856. Potency, µM (series often up to 46.1 µM), inactives show at the highest dose activity change, negative = cytotoxicity, usual class: cytotoxic; further: potency means the concentration at half of the fitted maximal effect
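CellTiter-Glo luminescence gave cytotoxicity after 18 hours at 37 degrees C. The cells were HepG2 CAGA-GFP in 1% FBS DMEM, stimulated with 500 pg/mL TGF-beta after compound addition. %Activity was normalised to no-cell wells (complete cell-killing) and DMSO (no toxicity), and curves were fitted and classified.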
HT1080 IDH1KD tx – kills HT-1080 cells with IDH1 knockdown; AID 686971; HT-1080 IDH1 knockdown viability, ATP luminescence, 48 h; 360,000 tested, 2% active; Potency, µM (titrated, usually from 46.1 µM), without a hit: top-dose activity, negative = toxicity, most hits filed as cytotoxic;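 further: potency means the concentration at half of the fitted maximal effect; 0% = DMSO wells and -100% = cell-free medium wells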
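Viability of IDH1-knockdown HT-1080 fibrosarcoma cells was assessed by CellTiter-Glo after 48 h at 37 °C with titrated compound; concentration-effect curves were classified by fit quality and response size.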
Giardia killer – kills Giardia lamblia; Giardia lamblia trophozoite viability; activity change, % at 7.66 µM, hits read low; 340,000 tested, 0.15% active; in the data active means activity change below about -80%; inconclusive means between about -30% and that limit;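 further: parasites exposed to compound for two days anaerobically before the ATP read; on the % scale 0 is the no-effect control and ±100 the full control effect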
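Trophozoite viability was measured as ATP-dependent luminescence, read 15-30 min after reagent addition. Before that, parasites at 100 cells/well were exposed to compounds for 48 h, anaerobically, at 37 deg C.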
IL-1B inflam inh – inhibitors of inflammasome signaling (IL-1 beta secretion) | THP-1 LPS/ATP IL-1B secretion, AlphaLISA, 16 h; hits give low values | AID 743279 | activity change, % at 57.5 µM | 360,000 tested, 4.7% active; in the data active means activity change below about -50%; inconclusive means mostly about -30% to -49%; further: on the % scale 0 is the no-effect control and ±100 the full control effect
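THP-1 cells pretreated 1 hr with compounds (up to 57.5 uM final), then stimulated with LPS (250 ng/mL final) plus ATP (1.25 mM final); secreted IL-1B measured by AlphaLISA after 16 hr, decreased signal indicating inhibition.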
TGFb SMAD3 inh – blocks TGF-b signaling. HepG2 CAGA-GFP TGF-b/SMAD3 reporter, GFP fluorescence, 18 h; TGF-beta stimulated, 500 pg/mL final. Potency, µM (series often up to 46.1 µM), for inactives: top-dose activity, negative = inhibition, hits mostly inhibitors. 410,000 tested, 1.2% active; further: potency means the concentration at half of the fitted maximal effect; on the % scale 0 is the no-effect control and ±100 the full control effect; nearly all actives have a fitted effect of over 65% in size
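Cell-based qHTS in HEPG2 carrying a CAGA-GFP Smad reporter; compounds added before 500 pg/mL final TGF-beta, 18 h incubation at 37 degrees C, GFP fluorescence quantified per cell by imaging cytometry.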
* marks the source's active call; other numbers are inactive results. Unless noted, the call rests on the fitted dose curve; in most records, active means well fitted curve in the direction sought with a large enough effect; inconclusive means small, poorly fitted or top-dose-only effect, or another doubt; inactive means no such curve, though single readings can be large; an effect the other way counts as inactive or inconclusive.

For Cc1ccc(N/C(N)=N/c2nc(CSc3ccc(C)cc3)cc(=O)[nH]2)cc1 the results were HT1080NT lethal 7%, HepG2 tox 7%, HT1080 IDH1KD tx 10%, Giardia killer -5, IL-1B inflam inh 2 and TGFb SMAD3 inh -4%.
Screening COc1ccc(-n2c(C)cc(C(=O)CCl)c2C)cc1 returned HT1080NT lethal inconclusive, HepG2 tox 22µM*, HT1080 IDH1KD tx 15µM*, Giardia killer 2, IL-1B inflam inh -77* and TGFb SMAD3 inh inconclusive.
For O=C(NC(c1ccccc1)c1ccsc1)C1CCN(CCOc2ccc(Cl)cc2Cl)CC1 (stereo unspecified) the results were HT1080NT lethal 18µM*, HepG2 tox -95%, HT1080 IDH1KD tx 16µM*, IL-1B inflam inh -68* and TGFb SMAD3 inh inconclusive.
Screening CCCNC(=O)COCc1cc(-c2ccc(F)cc2)on1 returned HepG2 tox -24% and TGFb SMAD3 inh 17%.
For CC1=CC(=C(C#N)C#N)c2ccccc2N1C the results were HT1080NT lethal -12%, HepG2 tox -1%, HT1080 IDH1KD tx -10%, Giardia killer -16, IL-1B inflam inh -7 and TGFb SMAD3 inh 1%.
COc1cccc(C(C)(O)c2nc(-c3csc4ccccc34)cs2)c1 (stereo unspecified) was read as HT1080NT lethal 21µM*, HepG2 tox -49%, HT1080 IDH1KD tx inconclusive, IL-1B inflam inh -19 and TGFb SMAD3 inh 18µM*.
Screening CCN(CC(=O)Nc1c(F)cccc1F)C(=O)CN(C)S(=O)(=O)c1ccc(F)cc1 returned HT1080NT lethal 4%, HepG2 tox 7%, HT1080 IDH1KD tx 14%, Giardia killer 6, IL-1B inflam inh 9 and TGFb SMAD3 inh 5%.
CCOC(=O)C1=C(C)N=c2s/c(=C\c3ccc(O)c([N+](=O)[O-])c3)c(=O)n2C1c1ccccc1OC (stereo unspecified) was read as HT1080NT lethal inconclusive, HepG2 tox 0%, HT1080 IDH1KD tx -4%, Giardia killer inconclusive, IL-1B inflam inh 61 and TGFb SMAD3 inh -2%.
For COc1cc(C(=O)Nc2nnc(-c3sccc3C)s2)cc(OC)c1OC the results were HT1080NT lethal inconclusive, HepG2 tox -45%, HT1080 IDH1KD tx 15µM*, Giardia killer -7, IL-1B inflam inh -9 and TGFb SMAD3 inh -11%.
For COc1cc(-c2nc(SCC(=O)Nc3ccc4c(c3)OCO4)c(-c3ccccc3)[nH]2)cc(OC)c1OC the results were HepG2 tox -53% and TGFb SMAD3 inh -23%.
For CCc1cccc(NC(=O)CCCN2C(=O)NC(C)(C)C2=O)c1 the results were HT1080NT lethal 2%, HepG2 tox -10%, HT1080 IDH1KD tx 8%, Giardia killer -27, IL-1B inflam inh 16 and TGFb SMAD3 inh -2%.
Screening CCOC(=O)C1CCCN(C(=O)c2cccs2)C1 (stereo unspecified) returned HT1080NT lethal 0%, HepG2 tox -8%, HT1080 IDH1KD tx 1%, Giardia killer -1, IL-1B inflam inh -2 and TGFb SMAD3 inh -15%.
CCCCn1c(=O)[nH]c(=O)c2c1nc(CN1C(=O)c3ccccc3S1(=O)=O)n2CCC was read as HT1080NT lethal 5%, HepG2 tox -19%, HT1080 IDH1KD tx 9%, Giardia killer -28, IL-1B inflam inh -3 and TGFb SMAD3 inh -7%.
Cc1ccc(NS(=O)(=O)c2cc(-c3cc(C)no3)ccc2C)c(Cl)c1 was read as HepG2 tox -32% and TGFb SMAD3 inh -22%.
Cc1ccccc1CSCCNC(=S)Nc1ccccc1 was read as HT1080NT lethal inconclusive, HepG2 tox -22%, HT1080 IDH1KD tx inconclusive, Giardia killer -5, IL-1B inflam inh -158* and TGFb SMAD3 inh -24%.
Cc1ccccc1NC(=O)c1cnn(-c2ccccc2)c1C was read as HT1080NT lethal inconclusive, HepG2 tox 1%, HT1080 IDH1KD tx 14%, Giardia killer -5, IL-1B inflam inh inconclusive and TGFb SMAD3 inh -15%.
`COc1ccc2nc(NC(=O)CCc3cc(OC)c(OC)c(OC)c3)sc2c1` gave HT1080NT lethal -1%, HepG2 tox -5%, HT1080 IDH1KD tx 0%, Giardia killer 5, IL-1B inflam inh -63* and TGFb SMAD3 inh -8%.
CN(C)C(CNC(C(=O)Nc1ccc(F)cc1)c1ccccc1)c1ccccc1 (stereo unspecified) was read as HT1080NT lethal -27%, HepG2 tox -14%, HT1080 IDH1KD tx -27%, Giardia killer -17, IL-1B inflam inh -80* and TGFb SMAD3 inh -20%.
Screening COc1cc2c3nnc(-c4ccc(F)cc4)c-3cn(Cc3ccc(F)cc3)c2cc1OC returned HT1080NT lethal -7%, HepG2 tox -111%, HT1080 IDH1KD tx inconclusive, Giardia killer inconclusive, IL-1B inflam inh 21 and TGFb SMAD3 inh 40%.
For Oc1ccc(C[C@@H](CN2CCCC2CN2C(=S)NC[C@@H]2Cc2ccccc2)N2C[C@H](Cc3ccccc3)N(CC3CCCCCC3)C2=S)cc1 (stereo partly specified) the results were HT1080NT lethal -3%, HT1080 IDH1KD tx -15% and IL-1B inflam inh -8.
`CC1=Nc2ccccc2/C1=C/c1c(C)[nH]c2ccccc12` gave HT1080NT lethal inconclusive, HepG2 tox -23%, HT1080 IDH1KD tx inconclusive, Giardia killer 12, IL-1B inflam inh -72* and TGFb SMAD3 inh inconclusive.
Screening CC1CCN(C(=S)Nc2cccc(S(=O)(=O)N(C)C)c2)CC1 returned HT1080NT lethal 5%, HepG2 tox -2%, HT1080 IDH1KD tx 4%, Giardia killer 7, IL-1B inflam inh 5 and TGFb SMAD3 inh 7%.
`Cc1ccc(Nc2nc(N/N=C/c3c[nH]c4ccccc34)nc(N3CCOCC3)n2)cc1` gave HT1080NT lethal inconclusive, HepG2 tox -67%, HT1080 IDH1KD tx inconclusive, Giardia killer -5, IL-1B inflam inh -67* and TGFb SMAD3 inh inconclusive.
`COc1ccc(/C=N/NC(=O)c2ccc3ccccc3c2)cc1OS(=O)(=O)c1ccc(NC(C)=O)cc1` gave HT1080NT lethal 6.3µM*, HepG2 tox -3%, HT1080 IDH1KD tx inconclusive, Giardia killer 5, IL-1B inflam inh -12 and TGFb SMAD3 inh inconclusive.
For Cc1cc(C)n2nc(C(=O)OCCOc3ccc(F)cc3)nc2n1 the results were HT1080NT lethal 23%, HepG2 tox 2%, HT1080 IDH1KD tx 14%, Giardia killer -21, IL-1B inflam inh -50* and TGFb SMAD3 inh 11%.
